GDH-TPI inh: counter-screen for M. tuberculosis FBA inhibitors: GDH-TPI coupled enzymes | GDH-TPI coupled enzyme counterscreen, NADH absorbance | 360,000 compounds, 1.2% hits | inhibition, % at 4.8 µM | AID 588335;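 further: 0% = DMSO wells and 100% = wells lacking the enzyme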
FBA Mtb inh: inhibits M. tuberculosis FBA enzyme. purified M. tuberculosis FBA, fluorescence read-out. inhibition, % at 1 µM. 360,000 compounds, 2.3% hits. AID 588726; in the data active means inhibition above about 27%;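 further: 0% = vehicle and 100% = reference inhibitor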
Target sequence (P9WQA3 whole entry, looked up): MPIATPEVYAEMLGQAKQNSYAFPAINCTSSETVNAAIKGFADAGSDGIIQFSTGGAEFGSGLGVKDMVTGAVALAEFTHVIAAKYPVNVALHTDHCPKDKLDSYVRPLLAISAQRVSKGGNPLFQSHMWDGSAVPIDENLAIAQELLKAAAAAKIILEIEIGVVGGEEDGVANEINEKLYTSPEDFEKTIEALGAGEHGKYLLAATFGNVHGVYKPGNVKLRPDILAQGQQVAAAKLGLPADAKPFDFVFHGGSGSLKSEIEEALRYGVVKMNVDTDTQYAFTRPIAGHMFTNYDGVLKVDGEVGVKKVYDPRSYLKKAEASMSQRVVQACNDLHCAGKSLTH
Vc quorum ag: induces V. cholerae light production without autoinducers; activation, % at 18.7 µM; V. cholerae BH1578 lux reporter, luminescence, 6 h; AID 588436; 350,000 compounds, 0.16% hits; in the data active means activation mostly above about 9.7%, no sharp cut-off
CCHF vOTU inh: blocks the CCHF virus ovarian tumor domain protease | inhibition, % at 11.5 µM | AID 651958 | CCHFV vOTU protease, Pep-AMC fluorescence | 370,000 compounds, 0.55% hits; further: 0% = vehicle wells with enzyme and 100% = no enzyme wells
Starred values were filed as active, the others as inactive; i = inactive; · = no result given; + = active, no number. Only some compounds are listed: those with a hit (about 3.9% of all), similar ones and a draw of the others. Unless noted, no stated cut-off is given here; in the data, active means inhibition above about 30%; inactive means the rest.

SMILES	GDH-TPI inh	FBA Mtb inh	Vc quorum ag	CCHF vOTU inh
O=C(COC(=O)c1ccco1)Nc1nc2ccc([N+](=O)[O-])cc2s1	34*	2	i	15
COc1ccc(NC(=O)c2cc3c(CO)cnc(C)c3oc2=Nc2cccc(C)c2)c(OC)c1	8	6	20*	5
CCOc1cc(S(=O)(=O)N2CC=C(c3ccc(F)cc3)CC2)c(OCC)cc1-n1cnnn1	-6	2	-2	-8
Cc1cc(OCc2ccccc2)ccc1/C(O)=C1/C(=O)C(=O)N(Cc2cccnc2)C1c1ccncc1 (stereo not drawn)	38*	2	i	-7
Cc1ccc(CSc2nnc(SCC(=O)N/N=C/c3ccccc3OCC(=O)O)s2)cc1	16	4	0	-1
C=CCn1c(-c2ccc(OC)cc2)nc2nc3ccccc3nc21	31	144*	·	-89
Cc1cccc(NC(=O)c2nc[nH]c2C(=O)Nc2ccccc2[N+](=O)[O-])c1	2	5	i	3
O=C(N=Nc1c(O)[nH]c2ccccc12)Nc1ccccc1	31*	2	·	17
CCCCCCCCN1C(=O)[C@H](CC(=O)NCCCCc2ccccc2)C[C@@]2(C(=O)OCC)CCCC=C12	·	·	·	13
Cc1c(N(C(=O)Cc2cccs2)C2(C(=O)NC3CCCC3)CCCCC2)c(=O)n(-c2ccccc2)n1C	1	-1	0	-9
CCn1c(C)cc(/C=C2\NC(=O)N(Cc3ccc(Cl)cc3)C2=O)c1C	25	3	0	-2
Oc1oc(-c2ccccc2)nc1C=Nc1ccccc1	22	-2	i	0
CC(=O)Nc1ccc(/C=N/Nc2nc3ccccc3[nH]2)cc1	38*	-5	0	17
CCCCC[C@@H](C)N1C[C@H](COCc2ccccc2)Oc2cc(N3CC[C@@H](N(C)C)C3)ccc2S1(=O)=O	·	·	·	15
COC(=O)C1=CN(CC2CCCO2)C=C(C(=O)OC)C1c1ccccc1C(F)(F)F (stereo not drawn)	6	158*	0	-88
Cc1cc(C)nc(SCC(=O)c2ccc(O)cc2O)n1	50*	-2	·	3
CC1(C)CC(=O)c2sc(NS(C)(=O)=O)nc2C1	35*	0	i	6
CCN(CC)CCCNC(=O)/C(=C\c1cccn1C)NC(=O)c1cccs1	35*	2	-1	9
COc1cc(/C=N/NC(=S)NCCN2CCOCC2)ccc1O	48*	2	0	1
O=C(O)c1ccc(-c2nc(-c3ccccc3)c(-c3ccccc3)[nH]2)cc1	30	+	-2	-343
CCCOC(=O)c1cc(-c2ccc(/C=C3/C(=O)N(C)C(=O)C(C#N)=C3C)o2)ccc1Cl	1	-1	-6	·
O=C1C(=O)N(Cc2cccnc2)C(c2ccccn2)/C1=C(/O)c1ccccc1 (stereo not drawn)	14	-2	-2	20
c1ccc(-c2nc3c(ccc4ccccc43)[nH]2)nc1	33*	16	-1	-14
N#C/C(=C(/O)CCl)c1nnc2n1CCCCC2	-1	-5	i	-2
O=C(O)c1ccc(/C=N/Nc2ccc(C(F)(F)F)cn2)cc1	38*	0	0	19
SMILES	GDH-TPI inh	FBA Mtb inh	Vc quorum ag	CCHF vOTU inh
CCCc1c(C(=O)N/N=C/c2cccc3ccccc23)nnn1-c1nonc1N	32*	2	i	-1
Cc1c(C(=O)Nc2c(F)cccc2F)sc2ncnc(N3CCN(c4ccccc4)CC3)c12	10	0	0	14
COc1cc(/C=N/Nc2nc(C)cc(C)n2)ccc1O	36*	-2	i	13
O=C(/C=C/c1ccccc1)NCCS(=O)(=O)N1CCN(c2ccc(F)cc2)CC1	0	-2	1	-4
O=Cc1ccc(OC(=O)C2CC(=O)N(c3ccc(F)cc3)C2)cc1 (stereo not drawn)	31*	-1	3	8
CCC(=O)Nc1sccc1C(=O)OC	4	1	-1	·
Cn1nnnc1SCC(=O)c1ccc2c(c1)OCCO2	2	0	2	-9
COC(=O)C1=C(O)/C(=C/c2ccc(OCC(=O)Nc3ccc(OC)cc3)cc2)N=C1C	34*	0	1	-5
Cc1ccc(C(=O)Nc2nc(-c3ccccn3)cs2)s1	7	6	0	29
Cn1c(C(=O)O)cnc1Sc1ncc(C(F)(F)F)cc1Cl	3	1	2	4
Nc1cc(-c2ccccc2)n2c(n1)nc1ccccc12	2	4	1	-1
Cc1ccc(CNC(=O)C2CCN(S(=O)(=O)c3c(C)noc3/C=C/N(C)C)CC2)cc1	23	-5	4	15
COc1ccc(C(=O)/C=C/N2CCCCC2)cc1OC	50*	0	-2	0
Cc1ccc2nc3c(cc(C#N)c(=O)n3-c3nccs3)c(=O)n2c1	7	+	0	-297
CCOC(=O)N/N=C(\C)c1ccc(C)o1	3	4	0	-21
O=C1C=C(/C=C/c2ccccc2)C[C@@H](c2ccc(F)cc2)C1	15	-5	3	7
CCC(=O)Nc1nnc(/C=C/c2ccc(OC)cc2)s1	43*	-12	0	-33
Cc1nnc(NC(=O)c2cc(-c3ccco3)nc3ccccc23)s1	17	10	-10	-7
Cc1ccc(S(=O)(=O)N2CCN(C(=O)COC(=O)c3ncc(Cl)c(Cl)c3Cl)CC2)c(C)c1	3	1	-1	26
COc1ccccc1N=c1oc2cc(O)ccc2cc1C(N)=O	-1	+	-5	-215
CC(C)(C)c1[nH]nc2c1C(c1ccoc1)C(C#N)=C(N)O2 (stereo not drawn)	-5	2	0	2
Cc1c(/C=N/NC(=O)CNc2ccccc2)c2ccccn2c1C(=O)c1ccc(Cl)cc1	20	4	0	5
COc1ccc(N(CC(=O)Nc2ccccc2OC)S(=O)(=O)c2ccc(NC(C)=O)cc2)cc1	31*	2	i	7
CCN(CC)S(=O)(=O)c1cccc(C(=O)Nc2nncs2)c1	13	8	-5	-10
CC1(C)CC(=O)c2sc(N3CCCCC3)nc2C1	42*	-1	i	15
SMILES	GDH-TPI inh	FBA Mtb inh	Vc quorum ag	CCHF vOTU inh
CCN(C[C@H]1N[C@@](CC)(C(=O)OC)[C@H]2C(=O)N(C)C(=O)[C@@H]12)C(=O)c1ccccc1	-1	2	i	-4
O=C(COc1ccc(Br)cc1)NN1C(=O)c2ccccc2C1=O	-6	2	0	-15
CSc1ccc(/C=N/Nc2nc(C)cc(C)n2)cc1	33*	-6	i	16
Cc1ccc([C@@H]2CC=C(C(=O)O)[C@H](c3ccccc3)N2S(=O)(=O)c2ccccc2C)cc1	3	1	i	12
O=C(/C=C/c1ccccc1)Nc1ccc(NC(=O)c2cccs2)cc1	35*	-3	-1	14
COc1ccc(CCNC(=O)c2cc3c(=O)n4ccccc4nc3n(CC3CCCO3)c2=N)cc1OC (stereo not drawn)	3	3	-1	-9
O=C1NC(=O)/C(=C/c2cccc3ccccc23)S1	37*	0	i	0
Cc1ccsc1/C=N/NC(=O)c1cc(-c2ccncc2)nc2ccccc12	43*	-4	0	4
O=C(O)CCc1ccc(-c2ccccc2)n1Cc1ccco1	19	12	i	14
CCOCCCNC(=O)C(NC(=O)Cc1cccs1)c1ccccc1 (stereo not drawn)	4	1	i	-3

Screens deposited in PubChem by several laboratories.
